PubChem BioAssay AID1233 (SRMLSC, 2008)
Measured potencies and affinities stand elsewhere.

target: HMG-CoA reductase [Enterococcus faecalis] (UniProt Q9FD70); assay: class II HMG-CoA reductase inhibition potency – biochemical, Enterococcus faecalis, confirmation (AID 1233);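 also: 0% = full reaction carrier wells and 100% = background wells lacking mevalonate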; settings: purified E. faecalis HMGR, NADPH absorbance 340 nm kinetics; series mostly up to 100 µM; inhibition: at the top concentration

inhibition, inactive:
CC(C)CC(O)(CC(C)C)C(=O)NNc1ccccc1 -1.34%
Cc1noc(C)c1CSc1nc2sc(C)c(C)c2c(=O)n1C1CCCC1 -0.73%
CCN(CC)CCNC(=O)C(=O)NCC1OCCN1C(=O)c1ccc2c(c1)OCO2 (centres undefined) -4.7%
CCN(CC)S(=O)(=O)c1cccc(C(=O)N[C@H](C(=O)Nc2nc3ccccc3s2)C(C)C)c1 -9.14%
COc1ccc(CC(=O)OCc2cc(=O)n3cc(Br)ccc3n2)cc1OC -1.03%
O=[N+]([O-])c1ccc(N2CCCCC2)c(-c2nn[nH]n2)c1 -1.68%
COc1cc(NC(=O)c2cc3nc(-c4ccccc4)cc(-c4ccccc4)n3n2)cc(OC)c1OC -0.02%
O=C1CN(C(=O)CSc2nc3cc(Cl)ccc3c(=O)n2Cc2ccccc2)c2ccccc2N1 -1.36%
COc1ccc(NC(=O)C2=C(C)NC(=O)NC2c2cccc(OC)c2OC)c(OC)c1 (centres undefined) -5.97%
O=C(Nc1ccc(N2CCCCC2)cc1)c1ccc2c(c1)OCCO2 -4.93%
COC(=O)c1cc(NC(=O)CSc2nnc(N)s2)ccc1Cl -0.91%
COc1ccc2cc(C3NC(=O)c4ccccc4N3)c(Cl)nc2c1 (centres undefined) -3.73%
CCOC(=O)c1cnn(-c2nc(-c3ccccc3)cs2)c1C(F)(F)F -2.29%
CCOC(=O)c1c(C)nc2ccc(C)cn12 -4.75%
Cc1ccc(/C=C/C(=O)O)cc1S(=O)(=O)NCCCO -7.91%
Cc1cccc(C(=O)N2CCC(=O)N(C(COCc3ccccc3)Cc3ccccc3)CC2)c1 (centres undefined) -2.57%
Cc1cc(Nc2cccc([N+](=O)[O-])c2)c2ccccc2n1 -2.62%
NC(=S)NNC(=O)c1cccc(Br)c1 -10.2%
O=C1c2ccccc2NC(c2ccc(Cl)cc2Cl)N1O (centres undefined) -1.95%
